The values that follow come from PubChem BioAssay (NCATS).

Values without a mark were called inactive. No rule for the calls is given here.
Potency is read from the fitted curve at half-maximal effect.

For the assay, the system named is HIV-1 nucleocapsid protein NCp7 (binding to TG oligonucleotide). Nature of the assay: HIV Nucleocapsid (AID 346).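 Also: potency is for inhibitors that block NC binding and lower polarization.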 Conditions: HIV-1 NC / fluorescein-TGTGTGTG probe, fluorescence polarization. The procedure, abridged: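 Reagents dispensed (10 nM TG4xF, 100 nM HIV-1 NC), plates spun, compounds pin-transferred, then incubated 1 hr at room temperature before FP imaging. Buffer: Hepes pH 7.5, 250mM NaCl, 1uM ZnCl2, 100 uM TCEP, 5 mM 2-mercaptoethanol.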
In general terms: Fluorescence polarisation rises when a labelled molecule tumbles more slowly, as on binding a larger partner.
As to `COc1ccc(-c2nc3cnc(N4CCOCC4)nc3n(-c3ccc(OC)cc3)c2=O)cc1`, the Potency is more than 20 µM.

On to `COc1cccc(Cn2c(=O)c(-c3cccc(C#N)c3)nc3cnc(OC)nc32)c1`, for which the Potency is more than 20 µM. Consider `Cc1noc(C)c1-c1cc(Nc2ccc(F)cc2)ncn1`, for which the Potency was more than 20 µM. Under `CS(=O)(=O)N1CCC2(CCCN(C(c3ccccc3)c3ccccc3)C2)CC1` stands more than 20 µM. Take `CCNc1ncc2nc(CCc3ccccc3)c(=O)n(-c3ccccc3)c2n1`: the Potency is more than 4 µM.

Turning to `COc1ccc(-n2c(=O)c(-c3cccs3)nc3cncnc32)cc1`, the Potency is more than 20 µM. Turning to `CN(C)c1ccc(-c2nccc(Nc3ccc(F)cc3)n2)cc1`, the Potency was more than 20 µM. In the case of `COc1cccc(Cn2c(=O)c(-c3ccc(Cl)cc3)nc3cnc(N(C)C)nc32)c1`, the Potency is more than 20 µM. On to `CN(Cc1ccco1)c1cc(-c2cccnc2)ncn1`, for which the Potency was more than 20 µM. On to `CN(C)C(=O)c1ccc(-c2cncnc2Nc2ccc(F)cc2)cc1`, for which the Potency is more than 20 µM. `FC(F)(F)c1cc(CN2CC[C@@]3(CCCNC3)C2)cc(C(F)(F)F)c1`: the Potency is more than 20 µM.

As to `COc1ccc(NC(=O)N2CCCC3(CCNCC3)C2)cc1`, the Potency was more than 20 µM.

Take `Cc1noc(C)c1-c1cncnc1NCc1cccnc1`: the Potency is more than 20 µM. Under `CN(C)c1ncc2nc(-c3ccc(Cl)cc3)c(=O)n(CCC#N)c2n1` stands more than 20 µM; under `Cc1nc2cnc(N3CCN(C)CC3)nc2n(CCc2ccccc2)c1=O`, more than 20 µM.

As for `COc1ccc(-n2c(=O)c(C)nc3cnc(Oc4cccc(Cl)c4)nc32)cc1`, the Potency was more than 20 µM. Turning to `O=c1c(-c2ccc(Cl)cc2)nc2cnc(N3CCNCC3)nc2n1Cc1cccs1`, the Potency is more than 20 µM. `CN(C)Cc1ccccc1-c1ccc2ncnc(NCc3cccs3)c2c1`: the Potency was more than 20 µM. In the case of `Cc1nc2cnc(Oc3cccc(Cl)c3)nc2n(CCc2ccccc2)c1=O`, the Potency was more than 20 µM. As to `COCCn1c(=O)c(-c2cn(C)c3ccccc23)nc2cnc(Oc3cccc(Cl)c3)nc21`, the Potency is more than 20 µM. For `COc1cccc(Nc2ncc3ncc(=O)n(CCC#N)c3n2)c1`, the Potency was more than 20 µM. In the case of `COc1ccc(Oc2ncc3ncc(=O)n(C)c3n2)cc1`, the Potency is more than 20 µM.

As for `CS(=O)(=O)Nc1cccc(-c2nc(Nc3ccc(F)cc3)c3ccccc3n2)c1`, the Potency is more than 20 µM. Under `COc1ccc(-n2c(=O)c(-c3cc(F)cc(F)c3)nc3cncnc32)cc1` stands more than 20 µM. With `COc1cccc(Cn2c(=O)c(-c3ccccc3)nc3cncnc32)c1`, the Potency was more than 20 µM. Take `N#Cc1cccc(-c2ccc3ncnc(NCc4cccnc4)c3c2)c1`: the Potency was more than 20 µM. Under `O=c1c(-c2cccs2)nc2cnc(N3CCNCC3)nc2n1C1CC1` stands more than 20 µM; under `CCNc1ncc2nc(CCc3ccccc3)c(=O)n(C[C@H]3CCCO3)c2n1`, more than 20 µM.

For the compound `COc1cccc(-c2ccc3ncnc(Nc4ccccc4)c3c2)c1`, the Potency is more than 20 µM. Regarding `O=C(c1ccncc1)N1CCC2(CC1)CN(C(c1ccccc1)c1ccccc1)C2`, the Potency is more than 20 µM. Regarding `COc1ccc(-n2c(=O)c(C)nc3cnc(N4CCOCC4)nc32)cc1`, the Potency is more than 20 µM. To `O=c1c(-c2cc(F)cc(F)c2)nc2cnc(Oc3ccccc3)nc2n1C1CC1` belongs more than 20 µM; to `c1ccc(Nc2ncncc2-c2ccc3c(c2)OCO3)cc1`, more than 20 µM. Consider `O=c1c(-c2ccc(F)cc2)nc2cnc(N3CCOCC3)nc2n1Cc1ccc(F)cc1`, for which the Potency was more than 20 µM.

For the compound `COc1ccccc1-c1ccc2ncnc(N3CCOCC3)c2c1`, the Potency was more than 20 µM. For `O=S(=O)(c1ccccc1)N1CCC2(CCN(C(c3ccccc3)c3ccccc3)CC2)CC1`, the Potency is more than 20 µM. Take `c1cncc(CNc2ncncc2-c2cccnc2)c1`: the Potency is more than 20 µM. To `COc1ccc(CNc2cc(-c3ccccc3OC)ncn2)c(OC)c1` belongs more than 20 µM; to `CN1CCCC2(CCN(C(=O)c3cnccn3)CC2)C1`, more than 20 µM; to `Cc1ccccc1-c1cncnc1N1CCNCC1`, more than 20 µM.
